# Measurements: PubChem BioAssay AID1259343 (VanderVen Lab, College of Veterinary Medicine, Cornell …, 2017)
# Out of some 6,200 compounds screened, about 2,900 (47%) were called active. No stated cut-off is given here; in the data, active means inhibition above about 50%; inactive means the rest. The set was probably picked from earlier hits. Some of the results follow.
# Assay: Mycobacterium tuberculosis growth inhibition, primary screen (AID 1259343)
# Details: inhibition: at 10 µM, stronger effect = higher value; outcome: 10 uM
row,SMILES,inhibition
1,NC(=O)CSc1nnc(SCc2ccc(Cl)c(Cl)c2)s1,24.1% (inactive)
2,Cc1ccc(C)n1-n1c(C)nc2scc(-c3cccs3)c2c1=O,27.9% (inactive)
3,CCOc1ccc(-c2ccc(=O)n(Cc3ccc(F)cc3)n2)cc1,90.8% (active)
4,COc1ccc(CC(N)c2csc(Nc3cc(Oc4ccccc4)ncn3)n2)cc1 (centres undefined),56.6% (active)
5,c1nc(NN=C2C3CC4CC(C3)CC2C4)c2c3c(sc2n1)CCC3,100% (active)
6,Cc1cc(C)n2nc(SCC(=O)Nc3ccc(C(C)C)cc3)nc2n1,84.4% (active)
7,CC(C)(Oc1ccc(Cl)cc1)C(=O)NCc1ccoc1,24.1% (inactive)
8,O=C(NCCc1ccco1)c1ccc(C2SCCS2)cc1,77.9% (active)
9,Cc1cc(C)c(-c2nc(NC(=O)C3=COCCO3)sc2C)cc1C,11.4% (inactive)
10,COc1ccccc1-n1cc(-c2ccnc(N(C)Cc3cccc(C)n3)n2)cn1,29.4% (inactive)
11,COc1cccc(C=C2N=C(c3ccccc3OC(F)F)OC2=O)c1,86.9% (active)
12,Cc1c(C(=O)NCc2ccco2)c(C2CC2)nn1-c1ccc(Cl)c(Cl)c1,91% (active)
13,Cc1nc(-c2cccs2)cc([C@H]2CN3CC[C@H]2C[C@@H]3CNC(=O)Nc2cccc(C(F)(F)F)c2)n1,53.2% (active)
14,O=C1c2cccc3cccc(c23)C(=O)N1CCCCCc1n[nH]c(=S)o1,29.7% (inactive)
15,NC(=O)c1ccc(Cn2nc(-c3cccs3)oc2=O)cc1,14.6% (inactive)
16,Cc1nc(COC(=O)c2cc3ccccc3cc2O)oc1C,54.9% (active)
17,O=C(c1ccc(Cl)s1)N1CCCC(Nc2ccc3c(c2)OCO3)C1 (centres undefined),44.6% (inactive)
18,O=C(Cc1cc(-c2cc3ccccc3o2)on1)NCc1ccncc1,75.1% (active)
19,COc1ccc(Cl)cc1NC(=O)c1ccc2c(c1)OCCCO2,29.1% (inactive)
20,O=C(CCc1nc2ccccc2s1)N1CCN(Cc2ccc(C(F)(F)F)cc2)CC1,88.1% (active)
21,Cc1ccc(Cn2ncc3c(Nc4ccc(C)cc4)ncnc32)cc1,35.1% (inactive)
22,CC(=O)NCc1ccc(-c2nc(CCc3ccccc3)sc2C)s1,28% (inactive)
23,CC(C)c1nnc(NS(=O)(=O)c2ccc(Cl)s2)s1,-36.5% (inactive)
24,O=C(c1cc(COc2ccc3c(c2)CCCC3)on1)N1CCC(c2ccncc2)CC1,36.6% (inactive)
25,COc1cccc(Nc2nc(C(N)C3CCCCC3)cs2)n1 (centres undefined),86.2% (active)

row,SMILES,inhibition
1,CCCCn1nc(C)c(C(=O)NCc2ccc(Cl)s2)c1Cl,-14.6% (inactive)
2,O=C(NCC1CCCC1)n1ccnc1,79.2% (active)
3,CCN1CCN(C(C)CNc2nc3ccccc3s2)CC1 (centres undefined),-41.8% (inactive)
4,COC(=O)c1sccc1S(=O)(=O)Nc1cc(C)ccc1OC,54.2% (active)
5,Oc1ccc(CC2COCC(Cc3ccc(O)cc3)C2)cc1 (centres undefined),62.4% (active)
6,CN=c1scc(-c2ccccc2F)n1N=Cc1cccc(F)c1,98.1% (active)
7,CC(C)c1cccc(N(C)Cc2cncn2C)c1,42.1% (inactive)
8,CC(=O)Nc1ccc(OCc2ccc(Br)cc2F)cc1,62.5% (active)
9,COC(=O)c1ccc(-c2noc(CN3CCCN(C(=O)c4ccco4)CC3)n2)cc1,84.3% (active)
10,CCCCCOc1ccc(Nc2cc(-c3cccc(N)c3)ncn2)cc1,5.27% (inactive)
11,O=C1NC(=O)N(C2CCCCC2)C(=O)C1=CC=Cc1ccco1,19.5% (inactive)
12,C=Cc1ccc(CSc2nccn(-c3ccc(C)cc3)c2=O)cc1,95.7% (active)
13,CCOC(=O)C1C(=O)CC(O)(c2ccc(Br)cc2)CC1C=C(Cl)Cl (centres undefined),34% (inactive)
14,Cc1cc(Nc2cccc(=O)[nH]2)n(-c2ccc(Cl)c(Cl)c2)n1,49.9% (inactive)
15,O=C(O)c1cnc(/C=C/c2cnn(-c3ccc(Cl)cc3)c2)s1,62.2% (active)
16,CCc1cc(=O)[nH]c(-n2nc(C)cc2NC(=O)Cc2cccs2)n1,101% (active)
17,CCOC(=O)c1c(N)sc(C(N)=O)c1C,84.7% (active)
18,CCc1c(C)nc(-n2nc(C)cc2NC(=O)c2ccccc2SC)[nH]c1=O,100% (active)
19,CS(=O)(=O)N=C1C=C(S(=O)(=O)c2ccccc2)C(=O)c2ccccc21,30.9% (inactive)
20,Cc1nnc(SCc2cccc3ccccc23)[nH]c1=O,88.9% (active)
21,CCCc1cc(=O)[nH]c(-n2nc(C)cc2NC(=O)CC)n1,100% (active)
22,CN(N=Cc1ccc([N+](=O)[O-])o1)c1ccccc1,-45.3% (inactive)
23,CC(C)CNC(=O)CSc1n[nH]c(/C=C/c2ccc(F)cc2)n1,87% (active)
24,O=C(CCl)Nc1ccc(N2CCCCCC2)cc1,21.1% (inactive)
25,O=c1[nH]nc(SCc2ccccc2)c(=S)[nH]1,85.6% (active)

row,SMILES,inhibition
1,O=C(NC1CCCC1)c1nc(-c2cccs2)no1,79.1% (active)
2,CC(C)COC(=O)Nc1ccc2nc(N3CCOCC3)sc2c1,27.4% (inactive)
3,CCOC(=O)c1ccc(NC(=O)CSc2nc(=O)n3ccccc3n2)cc1,90.4% (active)
4,Cc1cc(Oc2ccc3c(C4CC4)noc3n2)ccc1F,58.7% (active)
5,Cc1nc(SCC(=O)c2cccs2)c2c3c(sc2n1)CCCC3,-1.14% (inactive)
6,CCCc1ccc(S(=O)(=O)Nc2ccc(F)cc2C(=O)O)cc1,-3.59% (inactive)
7,NC(=O)c1ccccc1OCc1csc(COc2ccc(F)cc2)n1,15.8% (inactive)
8,NCCOCc1ccc(-c2cc3ccccc3o2)cc1,15.6% (inactive)
9,CC(=O)NC1CCN(Cc2nc(-c3cccc(Oc4ccccc4)c3)oc2C)C1 (centres undefined),24.9% (inactive)
10,COCC(=O)Nc1cccc(-c2ccc3c(c2)OCCO3)c1,63.2% (active)
11,O=C(NCCOc1ccccc1F)C12CC3CC(CC(C3)C1)C2,31.1% (inactive)
12,Cc1cc(C(=O)N2CC=C(c3ccc(O)cc3)CC2)c(C)o1,15.5% (inactive)
13,Cc1ccc(S(=O)(=O)NCCc2sc(-c3ccc(Cl)cc3)nc2C)s1,76.3% (active)
14,CC(C)C1CC(=NNC(N)=S)C=C2CCCCC21 (centres undefined),102% (active)
15,CC1(C)CC2CC(C)(CN2C(=O)c2cc3c(s2)CCCC3)C1 (centres undefined),47.7% (inactive)
16,Cc1ccc(-c2nsc(SCC(=O)Nc3cccc([N+](=O)[O-])c3)n2)cc1,71.1% (active)
17,N#CC(=Cc1ccc(Cl)cc1)c1nc(C2CC2)cs1,20.5% (inactive)
18,CC(=NNC(=S)NC(C)C)c1ccc2c(c1)Nc1ccccc1S2,20.4% (inactive)
19,CC(NC(=O)c1ccc(-c2cccc(Cl)c2)s1)C(C)(C)C (centres undefined),50% (active)
20,Cc1ccc(CNS(=O)(=O)Cc2ccc(F)cc2)cc1F,29.8% (inactive)
21,N#Cc1nc(-c2ccc(Cl)cc2)oc1NC1CC1,26.7% (inactive)
22,Fc1ccc(-n2nnc3c(SCc4cccc(F)c4)ncnc32)cc1,-31.5% (inactive)
23,O=c1cc(O)c2ccccc2o1,-50.4% (inactive)
24,CN(C)c1cccc(Nc2nccc3c2cc(-c2ccsc2)n3C)c1,63.8% (active)
25,COC(=O)C(C)Sc1nc2c(c(=O)n(C)c(=O)n2C)n1CCC(C)C (centres undefined),26.7% (inactive)

row,SMILES,inhibition
1,CCc1ccc(S(=O)(=O)c2cnc3ccc(C)cc3c2N2CCC3(CC2)OCCO3)cc1,67.2% (active)
2,O=C(c1ccccc1)C1CCCN(Cc2nc(COc3ccccc3)no2)C1 (centres undefined),inactive
3,Cc1ccc(C)c(Nc2nc(-c3ccc([N+](=O)[O-])cc3)cs2)c1,15.3% (inactive)
4,Cc1ccc(NCCOc2ccccc2F)cc1-n1cnnn1,54.8% (active)
5,N#Cc1ccc([N+](=O)[O-])c(O)c1,77.2% (active)
6,C=CCN(Cc1ccccc1)C(=O)c1cnn2c1[nH]c(=O)c1ccccc12,79.8% (active)
7,Cc1nc(SCC(=O)C23CC4CC(CC(C4)C2)C3)nc(C)c1C,45% (inactive)
8,Fc1ccccc1Cc1noc(CN2CC[C@@H]3CCCC[C@H]3C2)n1,74.6% (active)
9,Fc1ccc(NN=Cc2ccc(F)c(F)c2)c(F)c1,40.3% (inactive)
10,CS(=O)(=O)N(c1ccccc1Cl)S(=O)(=O)c1ccc(Cl)c([N+](=O)[O-])c1,70.4% (active)
11,NC(=N/N=C\c1ccc(Cl)cc1)N/N=C\c1ccc(Cl)cc1,101% (active)
12,CC(C)c1ccc(CCNC(=O)CNc2ccc(C#N)c(Cl)c2)cc1,2.06% (inactive)
13,OCC1(CCc2ccccc2)CCCN(c2ncnc3sccc23)C1 (centres undefined),22.8% (inactive)
14,CCCCN(CC)C(=O)c1cc2c(=O)n3cccc(C)c3nc2s1,35.8% (inactive)
15,Cc1c(Cl)c(=O)oc2cc(O)ccc12,-23% (inactive)
16,CCCCCCCCNC(C)C(O)c1ccc(SC(C)C)cc1 (centres undefined),3.63% (inactive)
17,N#Cc1cccc(CN2CCN3C(C(=O)Nc4ccc(-n5cccc5)cc4)=COC3=NC2=O)c1,29.2% (inactive)
18,O=C(NCC1CCN(c2ccccc2)C1)N1CCCC1C1CCCC1 (centres undefined),67.7% (active)
19,CC(C)(C)c1cc(C(=O)CCN2CCOCC2)cc(C(C)(C)C)c1O,102% (active)
20,CCCC1CCCN(C(=O)c2cc3ccccc3cc2O)CC1 (centres undefined),23.5% (inactive)
21,O=C(O)c1cnc(/C=C/c2cc(Cl)c3c(c2)OCCCO3)s1,85.9% (active)
22,CCOP(=O)(Oc1ccccc1)c1c([N+](=O)[O-])cc(C(F)(F)F)cc1[N+](=O)[O-] (centres undefined),94.9% (active)
23,C1=CCC(c2nc(Cc3cccnc3)no2)CC1 (centres undefined),-4.1% (inactive)
24,S=P(NN=C1CCSC1)(c1ccccc1)c1ccccc1,62.1% (active)
